Measured values reported in PubChem BioAssay (NCI).
This is part of a sample that, as a whole, favours compounds with a hit. Of some 83,000 tested, about 20% had one in any assay.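 Plates (96-well) were seeded with cells, treated with compound at one concentration, and incubated for 48 hours before percent growth was determined.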 Values without a mark were called inactive. Calls of active or inactive are those of the source. How the source made its calls: active means growth percent below 10; inactive means the rest.

Columns and labels:
Assay in all cases: NCI-60 one-dose screen, 48 h (100 = growth as untreated, 0 = no growth, -100 = all killed)
SK-MEL-2 melanoma = details: 10 µM
SN12C renal = details: 10 µM
UO-31 renal = details: 10 µM
TK-10 renal = details: 10 µM unless noted
ACHN renal = details: 10 µM
CAKI-1 renal = details: 10 µM
A498 renal = details: 10 µM
CCRF-CEM leukemia = details: 10 µM
MOLT-4 leukemia = details: 10 µM
EKVX NSCLC = details: 10 µM

Row | SMILES | growth (SK-MEL-2 melanoma) [%] | growth (SN12C renal) [%] | growth (UO-31 renal) | growth (TK-10 renal) | growth (ACHN renal) | growth (CAKI-1 renal) | growth (A498 renal) | growth (CCRF-CEM leukemia) | growth (MOLT-4 leukemia) | growth (EKVX NSCLC)
1 | CC(=O)OCCO | 143 | 98.5 | 90.3% | 114% | 105% | 104% | 109% | 111% | 102% | 
2 | CC1=CC(C)(C)NC(=S)N1c1ccc(S(=O)(=O)O)c2cccc(S(=O)(=O)O)c12 |  | 103 | 72.6% | 106% | 99.5% | 115% | 97.6% | 94.1% | 114% | 115%
3 | O=C(O)CNC(=O)c1ccccc1 |  |  |  |  |  |  |  |  |  | 93.4%
4 | C=CC[N+](C)(C)C | 111 | 101 | 97% | 92.7% | 100% |  | 106% |  | 94% | 
5 | COc1cccc(Sc2ccc([N+](=O)[O-])c3no[n+]([O-])c23)c1 |  | 74.4 | -21.5% (active) | 60.3% | 9.88% (active) | 64.8% | 98% | -19.5% (active) | 0.692% (active) | 91.9%
6 | O=C(O)C(c1ccccc1)C(O)c1ccccc1 (configuration not stated) |  | 98.2 | 94.4% | 108% | 96.6% | 100% | 69.8% | 99.8% | 87.5% | 108%
7 | CC(C)=NNc1ccc([N+](=O)[O-])cc1[N+](=O)[O-] |  | 84.4 | 61.3% | 96.9% | 64.8% | 53.9% | 74.5% | 42.2% |  | 74%
8 | O=C(O)c1ccc(S(=O)(=O)O)cc1 |  | 95.2 | 64.4% | 116% | 99.5% | 79% | 122% | 106% | 118% | 104%
9 | CC(C)(N)COS(=O)(=O)O | 117 | 93.6 | 100% | 115% | 114% | 103% | 113% |  | 96.9% | 
10 | COCCCNC(=O)c1nnn2c1nc(N)c1cc(Cl)ccc12 | 74.2 | 101 | 71.7% | 105% | 104% | 80.6% | 96.4% |  | 79.6% | 
11 | O=S(=O)(O)CC(O)CN1CCN(CCO)CC1 (configuration not stated) |  | 110 | 91.6% | 116% | 111% | 106% | 106% | 103% | 90.3% | 119%
12 | Cc1cc(C(O)(c2ccc(Nc3ccccc3)cc2)c2ccc(Nc3ccc(S(=O)(=O)O)cc3)cc2)ccc1N (configuration not stated) |  | 22.5 | 3.47% (active) | 7.3% (active) | -13.2% (active) | 31.7% | 2.33% (active) | 2.35% (active) | 8.2% (active) | 9.86% (active)
13 | C/C(=N\NC(=O)c1ccccc1N)c1ccccc1O | 71.2 | 41.1 | 29.3% | 27.6% | 32.3% | 3.89% (active) | 89% |  | 19.3% | 
14 | CCOC(=O)C1=C(Nc2ccc(Br)cc2)C(=O)N(CC)C1 | 124 | 86 | 84.1% | 101% | 92.4% | 88.2% | 90.9% |  | 103% | 
15 | COC(=O)/C=C/C(=O)NC(N)=O | 85.2 | 101 | 91.5% | 102% | 99.4% | 99.2% | 98.6% |  | 100% | 
16 | C[C@@H](c1ccccc1)[C@@H](C(=O)O)c1ccccc1 | 99.5 | 98.1 | 91.2% |  | 96.4% | 99.1% | 96.7% | 98.9% | 102% | 
17 | Cc1cccc(C(=O)N(C(C)C)C(C)C)c1 |  | 96.1 | 94.4% | 87% | 101% | 96.4% | 71.9% | 90.7% | 108% | 95%
18 | COC(=O)c1ccc(NC(=O)CCl)cc1 | 66 | 76.6 | 107% | 88% | 85.7% | 83.9% | 97.4% |  | 72.7% | 
19 | CCCC[P+](c1ccccc1)(c1ccccc1)c1ccccc1 | 75.7 | 60.1 | 86.9% | 74.8% | 84.9% |  | 75.5% |  | 59.1% | 
20 | O=C(N/N=C/c1ccccc1O)Nc1nn[nH]n1 | 110 | 100 | 90.2% |  | 92.8% | 94.8% | 94.9% | 98.8% | 109% | 
21 | C/C(=N\O)C1(O)CCCCC1 | 82.9 | 101 | 96.8% |  | 97.7% | 99.3% | 99.1% | 99.4% | 89.8% | 
22 | OC1OC(COC(c2ccccc2)(c2ccccc2)c2ccccc2)C(O)C(O)C1O (configuration not stated) | 91.5 | 74 | 76.7% |  | 96.9% | 96.5% | 93.7% |  | 87.6% | 
23 | Nc1ccccc1SC(CC(=O)c1ccccc1)c1c(Cl)cccc1Cl (configuration not stated) | 91.6 | 62.9 | 58.1% |  | 69.4% | 76.9% | 79.1% |  | 17.2% | 
24 | O=[N+]([O-])c1cccc2nsnc12 | 106 | 104 |  |  | 105% | 114% | 102% | 95.9% | 101% | 
25 | CCCCC(O)c1ccccc1 (configuration not stated) |  | 109 | 94.2% | 106% | 110% | 99.7% | 95.8% | 107% | 101% | 110%
26 | CCCNc1ccc(C2=NCCCN2)cc1 | 102 | 109 | 81.7% |  | 102% | 101% | 71.7% | 99.1% | 93.7% | 
27 | CCOC(=O)C/C(C)=N\O | 107 | 98.6 | 81.6% | 93.4% | 112% | 92.8% | 111% |  | 95.2% | 
28 | CCOC(=O)c1[nH]c(C)c(C(=O)O)c1C |  | 99.5 | 84.7% | 104% | 102% | 97.3% | 102% | 89.6% | 91.9% | 105%
